Bioassay records: PubChem BioAssay, National Center for Advancing Translational Sciences (NCATS)
3T3 cytotox: Cytotoxic Profiling in NIH 3T3 Cell Line of Diverse Libraries Using Quantitative High-Throughput Screening; NIH 3T3 viability, CellTiter-Glo ATP luminescence, 48-72 h; 94,000 tested, 4.3% active; AID 1345082, 2018; Potency, µM (series often up to 96.7 µM), inactives show at the top dose activity change, negative = cytotoxicity, hits mostly inhibitors; note: % is set by controls: 0 for no effect and ±100 for the full control effect; nearly all actives have a fitted effect of over 55% in size
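NIH 3T3 cells at 400 cells/well received 23 nL of compound by pintool and were incubated 48 or 72 h at 37 °C. Viability was read as ATP-coupled CellTiter-Glo luminescence.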
HEK cytotox: Cytotoxic Profiling in HEK 293 Cell Line of Diverse Libraries Using Quantitative High-Throughput Screening | HEK 293 viability, ATP luminescence (CellTiter-Glo), 48-72 h | Potency, µM (top dose mostly 115 µM), for inactives: at the highest dose activity change, negative = cytotoxicity, actives largely listed as inhibitors | 94,000 tested, 6.6% active; note: % is set by controls: 0 for no effect and ±100 for the full control effect; nearly all actives have a fitted effect of over 60% in size
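CellTiter-Glo luminescence (cellular ATP) was read after 48 or 72 hr of compound exposure at 37 degree Celsius. Cells were HEK 293 plated at 250 cells/well.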
NPR1 antag: Natriuretic polypeptide receptor (hNpr1) antagonism - Primary qHTS; Atrial natriuretic peptide receptor 1 (Homo sapiens), P16066; HEK293 hNpr1 GloSensor cGMP, ANP-stimulated luminescence; Potency, µM (highest dose often 46.3 µM), for inactives: top-dose activity change, negative = inhibition, actives largely listed as inhibitors; 76,000 tested, 1.6% active; AID 1347048, 2019; calls by dose curve; note: % is set by controls: 0 for no effect and ±100 for the full control effect; nearly all actives have a fitted effect of over 60% in size
Target sequence (P16066 whole entry, looked up): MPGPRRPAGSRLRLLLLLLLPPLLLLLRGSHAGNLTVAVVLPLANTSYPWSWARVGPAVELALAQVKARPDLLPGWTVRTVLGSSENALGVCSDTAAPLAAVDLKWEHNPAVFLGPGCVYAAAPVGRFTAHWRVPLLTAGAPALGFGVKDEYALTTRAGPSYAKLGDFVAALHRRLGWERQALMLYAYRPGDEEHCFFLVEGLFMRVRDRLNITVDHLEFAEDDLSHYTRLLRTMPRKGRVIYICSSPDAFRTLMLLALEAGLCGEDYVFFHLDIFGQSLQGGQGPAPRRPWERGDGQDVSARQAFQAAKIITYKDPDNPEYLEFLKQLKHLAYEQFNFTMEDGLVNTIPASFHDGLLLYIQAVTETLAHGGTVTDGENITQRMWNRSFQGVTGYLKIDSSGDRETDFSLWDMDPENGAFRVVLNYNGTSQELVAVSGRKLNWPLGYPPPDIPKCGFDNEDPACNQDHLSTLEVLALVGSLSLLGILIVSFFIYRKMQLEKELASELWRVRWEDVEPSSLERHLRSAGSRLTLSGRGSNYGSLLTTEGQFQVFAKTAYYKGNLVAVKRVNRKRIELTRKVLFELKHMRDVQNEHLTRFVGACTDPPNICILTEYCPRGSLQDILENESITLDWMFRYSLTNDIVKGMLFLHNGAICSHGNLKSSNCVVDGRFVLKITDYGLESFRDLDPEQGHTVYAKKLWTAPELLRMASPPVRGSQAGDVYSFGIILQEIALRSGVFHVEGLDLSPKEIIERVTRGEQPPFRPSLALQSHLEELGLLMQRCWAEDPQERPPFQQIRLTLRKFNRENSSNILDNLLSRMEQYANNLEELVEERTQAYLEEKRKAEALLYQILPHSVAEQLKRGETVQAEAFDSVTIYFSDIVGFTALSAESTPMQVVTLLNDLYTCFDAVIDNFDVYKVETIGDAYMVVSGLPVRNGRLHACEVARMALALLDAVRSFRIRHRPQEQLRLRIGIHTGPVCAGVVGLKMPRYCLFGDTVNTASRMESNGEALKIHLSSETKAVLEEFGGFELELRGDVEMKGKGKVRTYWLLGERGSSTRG
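HEK293 cells stably expressing human Npr1 and cGMP GloSensor pGS-40F, loaded 2 h with 2% GloSensor reagent, given compound 30 min at room temperature. Luminescence read before and 20 min after 0.1 nM hNppA.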
GPT2 inhibitor: Primary qHTS assay for inhibitors of Glutamate pyruvate transaminase 2 (GPT2). Alanine aminotransferase 2 (Homo sapiens), Q8TD30. Recombinant GPT2, coupled pyruvate oxidase/HRP Amplex Red fluorescence. Potency, µM (highest dose often 57.7 µM), without a hit: top-dose activity change, negative = inhibition, usual class: inhibitors. 100,000 tested, 0.25% active. AID 1671188, 2021; note: % is set by controls: 0 for no effect and ±100 for the full control effect; nearly all actives have a fitted effect of over 60% in size
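Fluorescence read-out: pyruvate from GPT2 turnover coupled to pyruvate oxidase, HRP and Amplex Red (0.2mM ThPP, 0.2U/mL PO and HRP, 50uM Amplex final). Substrates 250uM a-KG, 2mM L-alanine; enzyme 10ng/uL; 30 min RT.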
FLuc inh-1: Firefly luciferase inhibition profiling of diverse chemical library using quantitative high-throughput screening. Potency, µM (doses to about 115 µM), most hits filed as inhibitors. 76,000 tested, 2.5% active. purified P. pyralis luciferase, luminescence, biochemical; note: % is set by controls: 0 for no effect and ±100 for the full control effect; nearly all actives have a fitted effect of over 65% in size
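Biochemical qHTS: compound (6-point titration) added to 10uM D-luciferin plus 10uM ATP in Tris acetate pH 7.5 buffer with Mg, Tween-20 and BSA, then purified enzyme at 10nM; light output imaged.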
FLuc SDR -ATP: Firefly luciferase (FLuc-C-HiBiT) SDR gain of signal screen - without ATP. 1,300 tested, 7.8% active. Purified FLuc-C-HiBiT, Nano-Glo HiBiT luminescence, no ATP. shares compounds with FLuc inh-1. Potency, µM (titrated, usually from 32.7 µM), for inactives: at the highest dose activation (signal gain), usual class: activators; note: nearly all actives have a fitted effect of over 55% in size
FLuc SDR ATP: Firefly luciferase (FLuc-C-HiBiT) SDR gain of signal screen - plus ATP | 1,300 tested, 8.7% active | Potency, µM (doses to about 32.7 µM), inactives show top-dose activation (gain of signal), usual class: activators | shares compounds with FLuc inh-1 | purified FLuc-C-HiBiT + ATP, HiBiT complementation luminescence | AID 1963319, 2024;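 note: signal reports ligand binding via conformational change of the enzyme rather than luciferase catalysis; % of control where 0% means no effect; nearly all actives have a fitted effect of over 55% in size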
FLuc inh-2: Firefly luciferase (FLuc-C-HiBiT) enzymatic inhibition screen - Functional assay; shares compounds with FLuc inh-1; purified FLuc-C-HiBiT enzyme, luciferin luminescence; Potency, µM (titrated, usually from 32.7 µM), for inactives: top-dose activity change, negative = inhibition, most hits filed as inhibitors; 1,300 tested, 42% active; note: % is set by controls: 0 for no effect and ±100 for the full control effect; nearly all actives have a fitted effect of over 70% in size
Starred values were filed as active, the others as inactive; i = inactive; ? = inconclusive; / = no result given; [ ] = remark or other dose. Shown are actives, neighbours in structure and some others; about 10% of the full set was active somewhere. Unless noted, calls come from the whole dose curve; as a rule, active = well fitted curve in the direction sought with a large enough effect; inconclusive = small, poorly fitted or top-dose-only effect, or another doubt; inactive = no such curve, though single readings can be large; an effect the other way counts as inactive or inconclusive. Potency is the fitted concentration of half-maximal effect.

SMILES	3T3 cytotox	HEK cytotox	NPR1 antag	GPT2 inhibitor	FLuc inh-1	FLuc SDR -ATP	FLuc SDR ATP	FLuc inh-2
CCOc1ccc(-c2cc3c(=O)n(CCNC(=O)c4cccc(C#N)c4)ccn3n2)cc1	3%	2%	-1%	3%	0.79µM*	26%	15%	?
Cc1oc(C(O)c2ccccc2F)nc1C(=O)Nc1ccc(N2CCOCC2)cc1 (stereo not drawn)	-25%[138 µM]	?	-2%[70.6 µM]	i	10µM*	?	?	16µM*
COc1ccc(NC(=O)Nc2ccc(C)n(CC(=O)N3CCCC(C)C3)c2=O)cc1 (stereo not drawn)	-29%	-16%	4%	4%	7.1µM*	?	?	7.9µM*
Cc1c(Cl)cccc1-n1nnc(-c2nc(-c3ccc4c(c3)OCO4)no2)c1C	/	/	/	/	/	18%	16%	11µM*
Cc1ccc(NC(=O)C2CCN(C(=O)c3ncn4c3COC(c3ccccc3)C4)CC2)cc1 (stereo not drawn)	-9%	9%	-23%	i	2µM*	12%	1.6µM*	1.8µM*
COCC(C)Nc1ncnc2c1cnn2-c1cccc(Cl)c1 (stereo not drawn)	/	/	/	/	/	23%	16%	?
O=C(O)c1ccc(-c2noc(-c3ccccc3F)n2)cc1	/	/	/	/	/	?	0.25µM*	0.2µM*
CN1C[C@@H](NS(=O)(=O)c2ccc(C#N)cc2)C[C@H]1c1nc(-c2ccc(Cl)cc2)no1	?	?	?	i	10µM*	4%	4%	?
O=C(NC1CC1)c1ccc2nc(-c3ccnc(Cl)c3)oc2c1	?	1%[172 µM]	/	i	/	/	/	/
Cc1ccc(-c2cccc(COc3cnc4c(ccn4CC(=O)O)c3)c2)c(C)c1	/	/	/	/	/	14%[49.3 µM]	7%[49.3 µM]	-13%[49.3 µM]
O=C(C1CCCN1C(=O)c1ccccc1F)N1CCC(N2CCOCC2=O)CC1 (stereo not drawn)	2%	-7%	/	i	/	/	/	/
Oc1cc(-c2nc3ccccc3s2)cc2c1OCCN(Cc1cccn1-c1ccccn1)C2	/	/	/	/	/	14%	11%	-19%
COc1cccc(CNC(=O)[C@@H]2C[C@@H](O)CN2C2CCN(C(=O)c3ccccc3OC)CC2)c1	-13%	-7%	-3%	5%	i	/	/	/
O=C(c1ccc(C(F)(F)F)cc1)N1CCCC(c2nn(-c3ccccn3)c(=O)[nH]2)C1 (stereo not drawn)	-15%	0%	/	1%	/	/	/	/
O=C(Nc1nc2c(F)cccc2s1)c1ccc2c(c1)OCCO2	/	/	/	/	/	9.9µM*	?	0.5µM*
O=C1Nc2ccc(C(=O)c3ccco3)cc2/C1=C/c1cc(Cl)c(O)c(Cl)c1	/	/	/	/	/	6%	4%	11µM*
N#Cc1cccnc1-c1cccc(C(=O)NCCNC(=O)c2cccc(Cl)c2)c1	?	?	/	2%	/	/	/	/
CC(C)c1ccc(C(=O)Nc2ccc(-c3nc4ccccc4s3)c(Cl)c2)cc1	/	/	/	/	/	12%	7%	-9%
O=C(c1ccccc1)N1CCn2c(nn(-c3ccc(F)cc3)c2=O)C1	-19%[138 µM]	100µM*	2%[70.6 µM]	-2%[88.5 µM]	i	/	/	/
CCCc1nnc(C[C@@H]2C[C@@H](C(C)C)[C@H](CNCc3cccnc3)C=C2C)o1	-24%[138 µM]	?	-12%[70.6 µM]	-6%[88.5 µM]	i	/	/	/
Cc1ccc(-c2cccc(COc3cnc4c(ccn4CC(=O)O)c3)c2)cc1C	/	/	/	/	/	10%[49.3 µM]	7%[49.3 µM]	?
O=C(NC1CCCC1)N1CCN(c2ccc3nnc(-c4ccccc4)n3n2)CC1	?	-14%	/	/	/	/	/	/
Cc1ccc2nc(-c3ccc4nc(-c5ccc(NC(=O)c6cccc(Cl)c6)cc5)sc4c3)sc2c1S(=O)(=O)O	/	/	/	/	/	2%	3%	?
O=C(NCc1ccco1)C1CCN(C(=O)c2ncn3c2COC(c2ccccc2)C3)CC1 (stereo not drawn)	0%	1%	-21%	3%	5µM*	15%	2.5µM*	2.5µM*
CCOC(=O)CN1C(=O)CN(C(=O)c2cc3ccccc3s2)CCC(OC)c2ccccc21 (stereo not drawn)	-25%	?	/	/	/	/	/	/
SMILES	3T3 cytotox	HEK cytotox	NPR1 antag	GPT2 inhibitor	FLuc inh-1	FLuc SDR -ATP	FLuc SDR ATP	FLuc inh-2
Cn1cc(-c2ccccc2Oc2ccccc2)c2nc(CO)cn2c1=O	?	-21%[172 µM]	0%[70.6 µM]	-19%[88.5 µM]	i	/	/	/
O=C(NCc1ccccn1)c1ccc2nnc(-c3ccoc3)n2c1	-31%[138 µM]	i	/	i	/	/	/	/
CN1c2cc(C(=O)Nc3ccc4c(c3)OCCO4)ccc2C(=O)N2CCCCC21 (stereo not drawn)	?	?	-22%	3%	7.9µM*	?	?	9.9µM*
Cc1ncc(C(=O)NCc2ccc3[nH]c(-c4ccccc4F)c(C)c3c2)c(C)n1	?	?	7.9µM*	-5%[11.5 µM]	6.3µM*	18%	13%	7.9µM*
Cc1nn2c(c1-c1ccccc1C(N)=O)N(C(=O)Cc1cccc(F)c1)CCC2	?	-16%[172 µM]	-1%[70.6 µM]	3%[88.5 µM]	i	/	/	/
COc1ccc2oc(=O)c(C(=O)Nc3cccc(C(=O)O)c3)cc2c1	/	/	/	/	/	12µM*	0.05µM*	0.016µM*
O=C(O)C1CN(Cc2ccc(-c3nc4cc(Cc5ccccc5F)ccc4s3)c(F)c2)C1	/	/	/	-4%[11.5 µM]	/	15%[5.62 µM]	9%[5.62 µM]	4%[5.62 µM]
Nc1ccccc1CN1CCCC2(Cc3ccccc3CNC2=O)C1 (stereo not drawn)	-18%	?	/	i	/	/	/	/
CCOc1cccc(CNC(=O)C2CCN(C(=O)c3ncn4c3COC(c3ccccc3)C4)CC2)c1 (stereo not drawn)	-2%	13%	-12%	5%	14µM*	16%	?	?
COCCN1CCOc2nc(-c3cc(F)cc(OC)c3)ncc2C1=O	28µM*	-27%[172 µM]	?	-9%[88.5 µM]	1.6µM*	?	?	11µM*
CC(=O)Nc1ccc(NC(=O)c2cc3c(n2C)CCN(Cc2ccccc2)C3)cc1	-23%	-13%	1%	-25%	i	/	/	/
CC(C)Cn1c(=O)c(C(=O)N2CCN(C(=O)c3ccc(Cl)nc3)CC2)nc2cccnc21	-12%	i	/	i	/	/	/	/
